KAT2A inh – GCN5L2 (KAT2A) acetyltransferase inhibition | Q92830 | GCN5L2 HAT assay, ThioGlo1 CoA-SH fluorescence | Potency, µM (series often up to 58.9 µM), usual class: inhibitors | 0.21% of 390,000 active
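Fluorescence readout, Ex340nm/Em540nm: ThioGlo1 (50uM final) reacts with free CoA thiol released as 20nM GCN5L2 acetylates H3(1-25) peptide (75uM) using acetyl-CoA (70uM). Compound and enzyme sat 15 min beforehand; 20 min room-temperature reaction.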
GLP1R inv ag – acts as inverse agonist at human GLP-1 receptor. P43220. HEK293 GLP-1R CRE-luciferase, luminescence, 24 h; GLP-1R form is constitutively active. Potency, µM (highest dose often 38.3 µM), hits mostly inhibitors. 1.6% of 410,000 active. AID 624417; further: nearly all actives have a fitted effect of over 55% in size
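Luminescence readout: a drop in cAMP-driven luciferase signal flags inverse agonism at a constitutively active GLP-1R stably expressed in HEK293. Compound exposure lasted 24 hr at 37 deg C, 5% CO2.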
GLP1R cytotox – cytotoxic in the GLP-1 receptor inverse agonist counter-screen. HEK293 cAMP-luciferase reporter cells, luminescence, 24 h. Potency, µM (titrated, usually from 38.3 µM), most hits filed as inhibitors. 0.13% of 410,000 active. AID 624418;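 further: loss of luciferase light is scored as toxicity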
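MLSMR compounds, 24 hr on cells at 37 deg C/5% CO2; luminescence after luciferase reagent (12 min RT). Inhibition counted as the undesired cytotoxic outcome.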
PTHR1 ag – activates the human parathyroid hormone receptor PTHR1; HEK293 GP2 PTHR1 cells, GloSensor cAMP luminescence, 1 h; Q03431; 0.075% of 410,000 active; Potency, µM (series often up to 115 µM), hits mostly activators; further: nearly all actives have a fitted effect of over 55% in size
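HEK-293-derived GP2 cells expressing PTHR1 and a GloSensor cAMP reporter, 3,000/well, plated overnight, given luciferin plus IBMX (each 0.5 mM as added) for 1 h at 37 °C, then compound for 1 h at 37 °C. Luminescence was read after 15 min at room temperature.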
GLP1R ag – activates the human GLP-1 receptor | 0.007% of 380,000 active | Potency, µM (highest dose often 45.6 µM), most hits filed as activators | P43220 | HEK293 GLP-1R CRE-luciferase, luminescence, 4-6 h; cells express a hypersensitive GLP-1R form | AID 624172
RGS4 inhibitor – blocks human RGS4-accelerated GTP hydrolysis; 0.039% of 390,000 active; AID 504845; P49798; Transcreener GDP fluorescence polarization, RGS4-accelerated GTP hydrolysis; Potency, µM (highest dose often 114 µM), most hits filed as inhibitors; further: nearly all actives have a fitted effect of over 75% in size
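MLSMR compounds (23 nl, pin-transferred) preincubated 10 min at room temperature with a 500nM (2x) first reagent, then RGS4 at 900nM (2x) plus Transcreener GDP mix added; fluorescence polarization (620/688 nm) read before and after 90 min at 30 °C.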
Numbers stand for hits; [ ] = remark or other dose. An excerpt weighted towards active compounds, which were near 1.8% of everything screened. The call rests on the fitted dose curve; in most records, active means well fitted curve in the direction sought with a large enough effect; inconclusive means small, poorly fitted or top-dose-only effect, or another doubt; inactive means no such curve, though single readings can be large; an effect the other way counts as inactive or inconclusive.

Cc1ccc(-c2nc(C)c(C(=O)O)s2)cc1 was read as KAT2A inh inconclusive, GLP1R inv ag 10µM, GLP1R cytotox inactive, PTHR1 ag inactive, GLP1R ag inactive and RGS4 inhibitor inactive.
Screening O=S(=O)(NCCSc1ccccc1)c1ccc(F)cc1 returned KAT2A inh inactive, GLP1R inv ag 10µM, GLP1R cytotox inactive, PTHR1 ag inactive, GLP1R ag inactive and RGS4 inhibitor inactive[11.4 µM].
`Cn1c(CC(=O)Nc2ccccc2)cc2ccccc21` gave KAT2A inh inactive, GLP1R inv ag inactive, GLP1R cytotox inactive, PTHR1 ag inactive, GLP1R ag inactive and RGS4 inhibitor inactive.
For CCCCN1CC(COCc2ccccc2)Oc2ccccc2S1(=O)=O (stereo not given) the results were KAT2A inh inactive, GLP1R inv ag 11µM, GLP1R cytotox inactive, PTHR1 ag inactive, GLP1R ag inactive and RGS4 inhibitor inactive.
O=C(Nc1nccs1)c1cc(Cl)nc2ccccc12 was read as KAT2A inh inactive, GLP1R inv ag inactive, GLP1R cytotox inactive, PTHR1 ag inactive, GLP1R ag inactive and RGS4 inhibitor inactive.
Screening Cc1noc(-c2ccc(CSCCC(=O)O)cc2)c1NC(=O)OC(C)c1ccccc1Cl (stereo not given) returned KAT2A inh inactive.
`COc1cc(C(=O)O[C@H]2C/C(C)=C/CC[C@]3(C)O[C@@H]3C(O)C2C(C)C)cc(OC)c1OC` (stereo not given in full) gave KAT2A inh inactive, GLP1R inv ag inconclusive, GLP1R cytotox inactive, PTHR1 ag inactive, GLP1R ag inactive and RGS4 inhibitor inactive.
For Cc1cc(Nc2cccc(Cl)c2)nc(NCc2ccccc2)n1 the results were KAT2A inh inactive, GLP1R inv ag 10µM, GLP1R cytotox inactive, PTHR1 ag inactive, GLP1R ag inactive and RGS4 inhibitor inactive.
Screening CN(C)C(=O)c1cccc(COc2ccc(N3C(N)=NC(N)=NC3(C)C)cc2Cl)c1 returned GLP1R inv ag 2.2µM, GLP1R cytotox inactive, PTHR1 ag inactive and GLP1R ag inactive.
Cc1cccc(NC(=S)N/N=C/c2cccc(O)c2)c1C was read as KAT2A inh inactive, GLP1R inv ag 7.94µM, GLP1R cytotox inconclusive, PTHR1 ag inactive, GLP1R ag inactive and RGS4 inhibitor inactive.
COc1ccc(C(=O)Nc2ccc3c(c2)OCCO3)cc1 was read as KAT2A inh inactive, GLP1R inv ag 13µM, GLP1R cytotox inactive, PTHR1 ag inactive, GLP1R ag inactive and RGS4 inhibitor inactive.
`CCCNC(=O)NC(=O)COC(=O)CNS(=O)(=O)/C=C/c1ccccc1` gave KAT2A inh inactive, GLP1R inv ag inactive, GLP1R cytotox inactive, PTHR1 ag inactive, GLP1R ag inactive and RGS4 inhibitor inactive.
Screening CCC(=O)N(CCC(Cc1ccccc1)c1ccc2c(c1)OCO2)Cc1ccccc1F (stereo not given) returned KAT2A inh inactive, GLP1R inv ag inconclusive, GLP1R cytotox inactive, PTHR1 ag inactive, GLP1R ag inactive and RGS4 inhibitor inactive.
CCOC(=O)C1(C)CCCCN1C(=O)c1cccc(Cl)c1 (stereo not given) was read as GLP1R inv ag inactive, GLP1R cytotox inactive, PTHR1 ag inactive and GLP1R ag inactive.
Screening CNC1=C(N(C(C)=O)c2ccc(Br)cc2)C(=O)c2ccccc2C1=O returned KAT2A inh inactive, GLP1R inv ag inconclusive, GLP1R cytotox inconclusive, PTHR1 ag inactive, GLP1R ag inactive and RGS4 inhibitor inactive.
CCc1nc2ccc(C(=O)N(CC)CCN(C)C)cn2c1N(C)C(=O)c1cccc(OC)c1 was read as GLP1R inv ag inactive, GLP1R cytotox inactive, PTHR1 ag inactive and GLP1R ag inactive.
Screening O=C(Nc1cc2ccccc2oc1=O)c1ccccc1 returned KAT2A inh inactive, GLP1R inv ag 7.9µM, GLP1R cytotox inactive, PTHR1 ag inactive, GLP1R ag inactive and RGS4 inhibitor inactive.
CC(C)(C)NC(=O)C(c1ccc(C(F)(F)F)cc1)n1c(=O)c(-c2cc3ccccc3[nH]2)nc2ccccc21 (stereo not given) was read as GLP1R inv ag 2.8µM, GLP1R cytotox inactive and PTHR1 ag inactive.
For CN(CC(=O)Nc1ccc(OC(F)(F)F)cc1)C(=O)Cc1cccs1 the results were KAT2A inh inactive, GLP1R inv ag 11µM, GLP1R cytotox inactive, PTHR1 ag inactive, GLP1R ag inactive and RGS4 inhibitor inactive.
`CC1=C/C(=N\N=C2\NC(=O)C(CC(=O)Nc3ccccc3F)S2)CC(C)(C)C1` (stereo not given) gave KAT2A inh inactive, GLP1R inv ag inconclusive, GLP1R cytotox 11.2µM, PTHR1 ag inactive, GLP1R ag inactive and RGS4 inhibitor inactive.
For O=C(CN1CCN(C(c2ccccc2)c2ccccc2)CC1)N1N=CCC1c1ccccc1 (stereo not given) the results were KAT2A inh inactive, GLP1R inv ag 11µM, GLP1R cytotox inactive, PTHR1 ag inactive, GLP1R ag inactive and RGS4 inhibitor inactive.
O=c1cc(CSc2nc3ccccc3[nH]2)c2ccccc2[nH]1 was read as KAT2A inh inactive, GLP1R inv ag inactive, GLP1R cytotox inactive, PTHR1 ag inactive, GLP1R ag inactive and RGS4 inhibitor inactive.
`Cn1cc(CNCc2ccccc2OCC(O)CN2CCc3ccccc3C2)cn1` (stereo not given) gave KAT2A inh inactive, GLP1R inv ag 8.9µM, GLP1R cytotox inconclusive, PTHR1 ag inactive, GLP1R ag inactive and RGS4 inhibitor inactive.
CC[C@H](C)[C@H](NC(=O)[C@H](Cc1cnc[nH]1)NC(=O)[C@@H](NC(=O)[C@H](CCCNC(=N)N)NC(=O)[C@H](CCCCN)NC(=O)[C@H](CCCNC(=N)N)NC(=O)[C@H](CCCCN)NC(=O)[C@@H](N)CC(N)=O)[C@@H](C)CC)C(=O)NCC(=O)N1CCC[C@H]1C(=O)NCC(=O)N[C@@H](CCCNC(=N)N)C(=O)N[C@@H](C)C(=O)N[C@@H](Cc1ccccc1)C(=O)N[C@@H](Cc1ccc(O)cc1)C(=O)N[C@H](C(=O)N[C@H](C(=O)N[C@@H](CCCCN)C(=O)N[C@@H](CC(N)=O)C(=O)N[C@H](C(=O)N[C@H](C(=O)NCC(=O)N[C@H](C(=O)N[C@H](C(=O)N[C@@H](CS)C(=O)O)[C@@H](C)CC)[C@@H](C)O)[C@@H](C)CC)[C@@H](C)CC)[C@@H](C)O)[C@@H](C)O was read as KAT2A inh inactive.
For CCN(CC)C(=O)C1CCCN(C(=O)c2cc(COc3cccc(OC)c3)on2)C1 (stereo not given) the results were KAT2A inh inactive, GLP1R inv ag inactive, GLP1R cytotox inactive, PTHR1 ag inactive, GLP1R ag inactive and RGS4 inhibitor inactive.
For CCOC(=O)c1ccc2[nH]c3c(c2c1)CCCC3C(=O)OCC (stereo not given) the results were KAT2A inh inactive, GLP1R inv ag 5.01µM, GLP1R cytotox inactive, PTHR1 ag inactive, GLP1R ag inactive and RGS4 inhibitor inactive.
CCOC(=O)C1(Cc2ccccc2)CCN(Cc2nccn2CC)CC1 was read as KAT2A inh inactive, GLP1R inv ag inconclusive, GLP1R cytotox inconclusive, PTHR1 ag inactive, GLP1R ag inactive and RGS4 inhibitor inactive.
`COc1cccc([C@@H]2Oc3ccc(Br)cc3C(=O)[C@H]2OC(=O)NC2CCCC2)c1` gave KAT2A inh inactive, GLP1R inv ag 11µM, GLP1R cytotox inactive, PTHR1 ag inactive, GLP1R ag inactive and RGS4 inhibitor inactive.
CC1=CC(=C(c2ccc(N)cc2)c2ccc(N)cc2)C=CC1=N was read as KAT2A inh inactive and GLP1R ag inactive.

High-throughput results: PubChem BioAssay, National Center for Advancing Translational Sciences (NCATS)
